Reference: ChEMBL document CHEMBL3988442, “University of Dundee, Small-Polar-MMV Screening Library” (2021)
About 950 (1.4%) of roughly 69,000 compounds showed an effect of 50% or more. For the sample, strong results were picked, then their nearest neighbours and some compounds at random.

test system: Mycobacterium tuberculosis; assay: Cornell M. t heat shock assay; type: functional, organism-based; design: dose or concentration left out as unconfirmed; further: in the data most compounds retested in dose-response had high values

| SMILES | Percent Effect [%] |
| --- | --- |
| CCc1nnc(CN(C)c2nc(C3CCCC3)nc3c2cnn3C)o1 | -3.006 |
| Cc1ccc(N2CCO[C@H]3CN(Cc4cccnc4)C[C@H]32)nn1.O=C(O)C(F)(F)F.O=C(O)C(F)(F)F.O=C(O)C(F)(F)F | -30.09 |
| O=C(c1cc(COc2ccc3c(c2)OCO3)[nH]n1)N1CCSCC1 | 62.66 |
| CCCS(=O)(=O)NCCn1ccc(-c2cccs2)n1 | -4.478 |
| CN(C)C(C(=O)N1CCCC1)c1ccccc1F (stereo unspecified) | 12.45 |
| O=C(O)C(F)(F)F.O=C(O)C(F)(F)F.c1cc(CO[C@@H]2CC[C@H]3[C@H]2OCCN3Cc2ccoc2)ccn1 | -10.25 |
| CCc1nc(CN2CCCN(C(=O)c3cn[nH]c3C)CC2)cs1 | 14.33 |
| CC(C)c1nn(C)c(N(C)C)c1CNC(C)c1ccc2c(c1)OCO2.Cl (stereo unspecified) | 11.17 |
| CN1CCN(C(=O)c2csnn2)c2ccccc21 | -18.09 |
| Cc1cccc(CN2C[C@@H]3COC[C@]3(CNC(=O)c3ccccc3)C2)n1.O=C(O)C(F)(F)F.O=C(O)C(F)(F)F | -15.75 |
| CNC(=O)C1Cn2ccnc2C2(CCN(Cc3cccnc3)CC2)O1.O=C(O)C(F)(F)F.O=C(O)C(F)(F)F.O=C(O)C(F)(F)F (stereo unspecified) | -3.867 |
| O=C(O)C(F)(F)F.O=C(O)C(F)(F)F.O=C(O)C(F)(F)F.c1cc(CN2CCN3C[C@H](Oc4cncnc4)C[C@H]3C2)ccn1 | 11.96 |
| O=C(c1ccc2[nH]ccc2c1)N1CCn2cnc(COCC3CC3)c2C1 | 54.29 |
| Cc1cnn(CCNCc2csc(-c3ncccn3)n2)c1 | -10.75 |
| O=C(NCc1ccccn1)c1cnc(C2CCCN2)cn1 (stereo unspecified) | 52.39 |
| CNC(=O)c1ccc(S(=O)(=O)NCCc2ccccn2)cc1 | -8.04 |
| CC(C)COC(C)C(=O)NCCNC(=O)C(C)C (stereo unspecified) | -3.282 |
| O=C(NC1CC1)[C@@H]1CCO[C@@H]2CCN(Cc3ccsc3)C[C@H]21.O=C(O)C(F)(F)F | -0.7242 |
| CCc1nnc2n1CCN(Cc1csc(-c3ccc(C)o3)n1)C2 | 49.84 |
| COc1ccc(CNC(c2cccc(F)c2)c2cnn(C)c2)cc1 (stereo unspecified) | -3.342 |
| COc1ccccc1C(=O)N1CCOC2(CCCN(C(C)=O)C2)C1 (stereo unspecified) | 71.6 |

| SMILES | Percent Effect [%] |
| --- | --- |
| Fc1ccc(CN2CCCC3(CCN(Cc4ncc[nH]4)C3)C2)cc1F (stereo unspecified) | 0.7553 |
| O=S(=O)(CCc1ccccc1)Cc1nc(C2CC2)no1 | 59.77 |
| Cc1cnn(C2CN(Cc3noc(C)n3)C2)c1 | 1.101 |
| Cc1ccc(C2CCCN2S(=O)(=O)N(C)Cc2cnccn2)o1 (stereo unspecified) | -5.103 |
| Cc1cc(C)n(CC2CCCN2C(=O)c2cccnc2N(C)C)n1 (stereo unspecified) | -10.54 |
| Cc1ccc(CN(CCCn2ccnc2)Cc2c(F)cccc2F)s1.O=C(O)CC(O)(CC(=O)O)C(=O)O | 103.6 |
| COc1cc(N2CC[C@@H](O)[C@@H]2Cc2cccnc2)ncn1.O=C(O)C(F)(F)F | 0.6687 |
| Cc1ccc2c(c1)C(NCc1ccccn1)CC2 (stereo unspecified) | 89.07 |
| Cc1cccc(CN2CC[C@@H]3[C@@H]2CCN3C(=O)c2cc(C)on2)n1.O=C(O)C(F)(F)F | -16.64 |
| CC(C)CS(=O)(=O)N1C[C@H]2C[C@H](C(=O)N(C)C)[C@@H](C1)O2 | 1.328 |
| COCCC(=O)Nc1nccn1Cc1ccc(Br)cc1 | 102.5 |
| Cl.O=C(NCc1ccc(Cl)cc1)N1CCN(CC(O)C2CC2)CC1 (stereo unspecified) | 7.084 |
| CN(C)C(=O)CO[C@H]1CN(Cc2ccsc2)[C@@H]2COC[C@H]12.O=C(O)C(F)(F)F | 37.89 |
| CNc1cc(CCNC(=O)C2CCCC2)nc(-c2ccccn2)n1 | 89.44 |
| Cc1nn(C)c(C)c1CCn1cncc1-c1ccc2c(c1)CC(C)N2C.Cl (stereo unspecified) | 15.02 |
| O=C(CO)N1CCC(F)(F)C2(CCN(c3ccccc3)C2)C1.O=C(O)C(F)(F)F (stereo unspecified) | 34.47 |
| CC(=O)N1CCC[C@@H](NCc2cccc(F)c2)[C@@H]1c1ccc(C)s1.Cl | 4.639 |
| CC(C)COC[C@@H]1CC[C@H]2[C@H](CCN2C(=O)c2ccncc2F)O1.O=C(O)C(F)(F)F | -34.7 |
| Cc1ccc(-c2nc(CNC(C)CCO)[nH]c2-c2ccccn2)cc1 (stereo unspecified) | 77 |
| Cc1ncsc1CN1C[C@H](C(=O)NCC2CC2)[C@@H]2CCO[C@@H]2C1.O=C(O)C(F)(F)F | -4.533 |
| Cc1nc(C2CCN(Cc3ncc[nH]3)CC2)no1.O=CO | -19.83 |

| SMILES | Percent Effect [%] |
| --- | --- |
| Nc1nccc(C2CCCN2CCc2ccccc2)n1 (stereo unspecified) | 10.92 |
| CCc1ccc(C2CCCN2C(=O)NCC(=O)NCC(C)C)o1 (stereo unspecified) | -12.75 |
| CCn1ccc(C(=O)N2CCCC2c2nnc(-c3scnc3C)o2)n1 (stereo unspecified) | -2.34 |
| O=C(NCc1ccccn1)[C@@H]1CCO[C@@H]2CCN(Cc3ccoc3)C[C@H]21.O=C(O)C(F)(F)F.O=C(O)C(F)(F)F | 8.703 |
| Cc1cccc(CN2CCCn3c(nnc3Cn3cccn3)C2)n1.O=C(O)C(F)(F)F | -30.89 |
| Cc1ccc(C(=O)Nc2cn[nH]c2)cc1F | -0.1311 |
| Cc1noc(C)c1C(=O)N[C@@H]1CCC[C@@H](Oc2ccccc2)[C@@H]1O | 10.41 |
| CCCn1ncc(-c2ccnc(N[C@@H]3C[C@@H]4CC[C@H]3C4)n2)c1C | 50.09 |
| Cc1ccsc1C1CCCCCN1Cc1cn(C)nc1C (stereo unspecified) | 17.22 |
| CCCn1ncc(-c2ccnc(NC3CCSC3)n2)c1C (stereo unspecified) | -0.2299 |
| CCOC(=O)c1c(NC(=O)CN2CCN(C(C)=O)CC2)sc(C)c1C | -7.801 |
| CCc1cc(=O)[nH]c(-n2nc(C3CC3)cc2NC(=O)C2CC2)n1 | 103.7 |
| CC(C)(C)C(=O)N1C[C@H](c2ccsc2)[C@H]2CN(C3CCCC3)CC[C@H]21.Cl | -4.306 |
| Cc1nc(CN2C[C@@H]3CN(C(=O)C4CC4)C[C@@H]3C2=O)cs1.O=C(O)C(F)(F)F | -7.229 |
| Cc1ccc2cc(C(=O)NCCN3CCS(=O)(=O)CC3)c(C)nc2c1 | 96.87 |
| N#Cc1cccc(CN2CC[C@@H]3[C@@H]2CC(=O)N3Cc2ccncc2)c1.O=C(O)C(F)(F)F.O=C(O)C(F)(F)F | 1.363 |
| Cc1nc2ccccc2nc1CN1CCCCC1Cn1cncn1 (stereo unspecified) | 12.5 |
| COCC1CC2(CCN(c3ccccn3)CC2)CN1C(C)C.O=C(O)C(F)(F)F.O=C(O)C(F)(F)F (stereo unspecified) | -2.762 |
| CC(C)(C)c1cc(NC(=O)CN2CCCC2Cn2cncn2)on1 (stereo unspecified) | 2.377 |
